# Test results as given in PubChem BioAssay (EPA / NIEHS).
# Inconclusive results are not listed. The source made the active and inactive calls. Rule for the calls: active = hit-call score of the fitted dose curve at least 0.9, where 1 is the maximum; inconclusive = response in the unintended direction; inactive = score below 0.9.
# Experiments:
# [1] = target: Cellular tumor antigen p53 (Homo sapiens) (UniProt P04637); assay: TOX21_p53_BLA_p2_ratio: Tox21 HCT-116 p53 Agonism Beta-lactamase Assay, Ratio, Phase 2 (AID 2283592)
# Cellular tumor antigen p53 (Homo sapiens), sequence (P04637 whole entry, looked up): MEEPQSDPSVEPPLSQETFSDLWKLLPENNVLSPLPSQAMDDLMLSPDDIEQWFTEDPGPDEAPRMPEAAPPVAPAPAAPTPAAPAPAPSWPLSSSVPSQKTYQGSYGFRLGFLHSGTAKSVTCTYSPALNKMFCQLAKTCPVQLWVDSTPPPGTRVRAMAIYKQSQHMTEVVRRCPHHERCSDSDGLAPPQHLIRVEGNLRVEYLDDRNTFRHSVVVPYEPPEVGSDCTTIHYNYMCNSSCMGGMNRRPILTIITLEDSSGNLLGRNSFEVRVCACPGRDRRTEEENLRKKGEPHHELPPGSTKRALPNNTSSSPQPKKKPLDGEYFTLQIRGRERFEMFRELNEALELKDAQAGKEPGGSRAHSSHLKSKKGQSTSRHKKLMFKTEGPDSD
# Method in brief: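 Read-out is the blue/green (460/530 nm, 405 nm excitation) ratio after 2 h CCF4-AM loading, fitted as gain versus DMSO. Compounds, pinned at 217-fold dilution from DMSO stocks, stayed 16 h on HCT-116 beta-lactamase reporter cells seeded 5 h earlier.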
# [2] = target: Cellular tumor antigen p53 (Homo sapiens) (UniProt P04637); assay: TOX21_p53_BLA_p4_ratio: Tox21 HCT-116 p53 Agonism Beta-lactamase Assay, Ratio, Phase 4 (AID 2283601)
# Method in brief: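 HCT-116 p53 beta-lactamase reporter cells (4000/well) preincubated 5 h, then compound (217-fold dilution of DMSO stock) for 16 h at 37C. CCF4-AM substrate added 2 h at room temperature; 460/530 nm emission ratio fitted upward versus DMSO.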
# [3] = TOX21_p53_BLA_p3_viability: Viability Assessment in the Tox21 HCT-116 p53 Agonism Beta-lactamase Assay, Phase 3 (AID 2283593);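 note: cells exposed to compound for 16 h before reading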
# Method in brief: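 HCT116 cells, 4000/well, dosed 5 h after plating by pin transfer (217-fold dilution from DMSO stock) and incubated 16 h at 37C, 5% CO2. Viability read as ATP luminescence with CellTiter-Glo after 30 min at room temperature.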
# [4] = target: Cellular tumor antigen p53 (Homo sapiens) (UniProt P04637); assay: TOX21_p53_BLA_p3_ratio: Tox21 HCT-116 p53 Agonism Beta-lactamase Assay, Ratio, Phase 3 (AID 2283596)
# Method in brief: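 Cells were seeded at 4000/well, rested 5 h at 37C, then dosed with DMSO compound solutions (217-fold dilution) for 16 h. CCF4-AM substrate was loaded for 2 h at room temperature, and the 460/530 nm emission ratio was fitted for gain of signal versus DMSO.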
# [5] = TOX21_p53_BLA_p4_viability: Viability Assessment in the Tox21 HCT-116 p53 Agonism Beta-lactamase Assay, Phase 4 (AID 2283597);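 note: hits lower the luminescence signal meaning cytotoxicity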
# Method in brief: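 Cytotoxicity as reduced cellular ATP (CellTiter-Glo luminescence, 30 min room temperature), measured in the same wells following the CCF4 FRET p53 reading. Human HCT-116 cells received compounds in DMSO (217-fold dilution) for 16 h.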
# [6] = target: Cellular tumor antigen p53 (Homo sapiens) (UniProt P04637); assay: TOX21_p53_BLA_p5_ratio: Tox21 HCT-116 p53 Agonism Beta-lactamase Assay, Ratio, Phase 5 (AID 2283599)
# Method in brief: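 HCT-116 p53-bla cells (4000/well) plated 5 h, dosed with compound (217-fold DMSO dilution) for 16 h at 37 C; CCF4-AM substrate 2 h at room temperature. Activity is the 460/530 nm emission ratio (405 nm excitation), fitted in gain-of-signal direction versus DMSO.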
# [7] = TOX21_p53_BLA_p5_viability: Viability Assessment in the Tox21 HCT-116 p53 Agonism Beta-lactamase Assay, Phase 5 (AID 2283600)
# Method in brief: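 Viability came from CellTiter-Glo ATP luminescence, read after 30 min at room temperature. Before this, HCT-116 p53-bla cells (4000/well) had 16 hours of compound exposure at 37C, with DMSO stocks diluted 217-fold on transfer.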
structure (smiles),measurement,setting,value
c1cnc2cc3c(cc2n1)C1CNCC3C1,outcome,[1],inactive
same,outcome,[2],inactive
CC(=O)OCC(C)C,outcome,[3],inactive
same,outcome,[4],inactive
CC1(c2ccccc2)OC(C(=O)O)=CC1=O (stereo not given),outcome,[1],inactive
same,outcome,[2],inactive
CC[C@@H](N)CO,outcome,[3],inactive
same,outcome,[4],inactive
same,outcome,[5],inactive
same,outcome,[6],inactive
FC(F)(F)C(Cl)(Cl)Cl,outcome,[1],inactive
same,outcome,[7],inactive
same,outcome,[2],inactive
O=C(O)c1cc2cc(Cc3cccnc3)ccc2o1,outcome,[1],inactive
same,outcome,[7],inactive
same,outcome,[2],inactive
C=C(C)C(=O)OCCCCCCCC(C)C,outcome,[3],inactive
same,outcome,[4],inactive
same,outcome,[5],inactive
same,outcome,[6],inactive
same,outcome,[7],inactive
CC1OCCC1=O (stereo not given),outcome,[1],inactive
same,outcome,[7],inactive
same,outcome,[2],inactive
C=C1C(=O)O[C@H]2[C@H]1CC/C(C)=C/CC[C@@]1(C)O[C@@H]21,outcome,[3],inactive
same,AC50,[4],34.3 µM (active)
same,AC50,[5],36.9 µM (active)
same,outcome,[7],inactive
Nc1nc(NC2CC2)c2ncn([C@H]3C=C[C@@H](CO)C3)c2n1,outcome,[3],inactive
same,outcome,[4],inactive
same,outcome,[6],inactive
same,outcome,[7],inactive
CC(C(=O)O)c1ccc2c(c1)Cc1cccnc1O2 (stereo not given),outcome,[3],inactive
same,outcome,[4],inactive
same,outcome,[6],inactive
same,outcome,[7],inactive
O=C(O)c1cc(C(=O)O)cc(C(=O)O)c1,outcome,[3],inactive
same,outcome,[4],inactive
same,outcome,[5],inactive
same,outcome,[6],inactive
same,outcome,[2],inactive
NCCCC(O)(P(=O)(O)O)P(=O)(O)O,outcome,[3],inactive
same,outcome,[4],inactive
same,outcome,[6],inactive
same,outcome,[7],inactive
O=S(=O)(O)c1cccc(S(=O)(=O)O)c1,outcome,[3],inactive
same,outcome,[4],inactive
same,outcome,[6],inactive
same,outcome,[7],inactive
same,outcome,[2],inactive
CC(=O)CC(=O)Nc1ccc(S(=O)(=O)O)cc1,outcome,[3],inactive
same,outcome,[4],inactive
same,outcome,[5],inactive
same,outcome,[6],inactive
same,outcome,[2],inactive
